Results filed as inconclusive are left out. The source made the active and inactive calls. Calls come from the whole dose curve; as a rule, active = well fitted curve in the direction sought with a large enough effect; inconclusive = small, poorly fitted or top-dose-only effect, or another doubt; inactive = no such curve, though single readings can be large; an effect the other way counts as inactive or inconclusive.
Legend:
CRL-7250 = normal cell line; assay: Cytotoxic Profiling of Annotated Libraries Using Quantitative High-Throughput Screening (AID 1296008); conditions: Five cell lines viability, CellTiter-Glo ATP luminescence, 48-72 h; max response: hits give low values; note: nearly all actives have a fitted effect of over 60% in size; for max response: % is set by controls: 0 for no effect and ±100 for the full control effect
Outline: (§1)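 Cells exposed to compounds for 48 or 72 hr at 37 degrees Celsius. Viability read as ATP-coupled luminescence with CellTiter-Glo after 10 min at room temperature.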

HEK293 = assay: as above; conditions: Five cell lines viability, CellTiter-Glo ATP luminescence, 48-72 h; max response: hits give low values
Outline: as §1

HaCat = assay: as above; conditions: Five cell lines viability, CellTiter-Glo ATP luminescence, 48-72 h; max response: hits give low values
Outline: as §1

KB-3-1 = assay: as above; conditions: Five cell lines viability, CellTiter-Glo ATP luminescence, 48-72 h; max response: hits give low values
Outline: as §1

NIH3T3 = assay: as above; conditions: Five cell lines viability, CellTiter-Glo ATP luminescence, 48-72 h; max response: hits give low values
Outline: as §1

HEK293T = assay: qHTS assay to identify novel small-molecules to repurpose for Merkel cell carcinoma treatment (AID 1296009); conditions: MCC and control cell lines, CellTiter-Glo viability, 72 h; series mostly up to 44.8 µM; note: nearly all actives have a fitted effect of over 60% in size
Outline: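 Dose-response viability screen; 72 hr exposure at 37 degree celsius; CellTiter-Glo added, 10 min room temperature, luminescence read; RLUs scaled between no-cell and DMSO wells.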

C33A = assay: Primary qHTS to identify gynecologic anti-cancer compounds using libraries of approved drugs and bioactive compounds (AID 1345084); conditions: Gynecologic cancer cell panel viability, ATPlite luminescence, 48 h; series mostly up to 57.5 µM; note: % is set by controls: 0 for no effect and ±100 for the full control effect; nearly all actives have a fitted effect of over 55% in size
Outline: (§2)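 In this quantitative HTS, cell killing is estimated from loss of ATP-dependent luciferase light. Cells see five compound concentrations over a 48 h exposure.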

CAOV3 = assay: as above; conditions: Gynecologic cancer cell panel viability, ATPlite luminescence, 48 h; series mostly up to 57.5 µM
Outline: as §2

CASKI = assay: as above; conditions: Gynecologic cancer cell panel viability, ATPlite luminescence, 48 h; series mostly up to 57.5 µM
Outline: as §2

Es-2 = assay: as above; conditions: Gynecologic cancer cell panel viability, ATPlite luminescence, 48 h; series mostly up to 57.5 µM
Outline: as §2

HeLa = assay: as above; conditions: Gynecologic cancer cell panel viability, ATPlite luminescence, 48 h; series mostly up to 57.5 µM
Outline: as §2

CCC(C)/C=C(C)/C=C/C1=CC2=C(Cl)C(=O)C(C)(OC(C)=O)C(=O)C2=CN1CCCC(=O)O (stereo unspecified)
inactive: outcome (CRL-7250) | outcome (HEK293) | max response (HaCat) -6.78% | outcome (KB-3-1) | max response (NIH3T3) -0.464% | Potency (HEK293T) | Potency (C33A) | Potency (CAOV3) | Potency (CASKI) | Potency (Es-2) | Potency (HeLa)

CCOc1c2c(c(OCC)c3ccccc13)C(=O)N(c1ccc(CC(=O)NS(=O)(=O)c3ccccc3)cc1)C2
inactive: max response (CRL-7250) -1.51% | outcome (HEK293) | max response (HaCat) -7.44% | max response (KB-3-1) 1.17% | max response (NIH3T3) 3.33% | Potency (HEK293T) | Potency (C33A) | Potency (CAOV3) | Potency (CASKI) | Potency (Es-2) | Potency (HeLa)

C=C/C=C/[C@@H]1OC[C@H](/C=C/C=C/C)[C@H]1O
inactive: max response (CRL-7250) -3.1% | outcome (HEK293) | max response (HaCat) -9.46% | outcome (KB-3-1) | max response (NIH3T3) -1.27% | Potency (HEK293T) | Potency (C33A) | Potency (CAOV3) | Potency (CASKI) | Potency (Es-2) | Potency (HeLa)

OCC1OC(Oc2cc(O)c3c(c2)OC(c2ccc(O)cc2)C(O)C3)C(O)C1O (stereo unspecified)
inactive: max response (CRL-7250) -1.28% | outcome (HEK293) | max response (HaCat) -8.75% | max response (KB-3-1) 9.04% | max response (NIH3T3) 2.06% | Potency (HEK293T) | Potency (C33A) | Potency (CAOV3) | Potency (CASKI) | Potency (Es-2) | Potency (HeLa)

COC(=O)CC1(O)C(=O)Nc2ccccc21 (stereo unspecified)
inactive: max response (CRL-7250) 3.09% | outcome (HEK293) | max response (HaCat) -5.67% | outcome (KB-3-1) | max response (NIH3T3) 2.12% | Potency (HEK293T) | Potency (C33A) | Potency (CAOV3) | Potency (CASKI) | Potency (Es-2) | Potency (HeLa)

C[C@@H](Nc1cc(NS(=O)(=O)N2CCC2)nc(SCc2cccc(F)c2F)n1)[C@@H](O)CO
inactive: max response (CRL-7250) 3.18% | outcome (HEK293) | max response (HaCat) 1.29% | max response (KB-3-1) -2.77% | outcome (NIH3T3) | Potency (HEK293T) | Potency (C33A) | Potency (CAOV3) | Potency (CASKI) | Potency (Es-2) | Potency (HeLa)

C=C1[C@@H]2[C@H]3OC(=O)C(=C)[C@@H]3CC[C@@](C)(O)[C@@H]2C[C@@H]1O[C@@H]1O[C@H](CO)[C@@H](O)[C@H](O)[C@H]1O
inactive: max response (CRL-7250) -4.93% | outcome (HEK293) | max response (HaCat) -10.8% | max response (KB-3-1) 1.42% | max response (NIH3T3) -3.98% | Potency (HEK293T) | Potency (C33A) | Potency (CAOV3) | Potency (CASKI) | Potency (Es-2) | Potency (HeLa)

Cc1coc2c1CC1OC1(C)CCC1OC1(C)C2 (stereo unspecified)
inactive: max response (CRL-7250) 4.59% | outcome (HEK293) | max response (HaCat) 3.75% | max response (KB-3-1) 8.78% | outcome (NIH3T3) | Potency (HEK293T) | Potency (C33A) | Potency (CAOV3) | Potency (CASKI) | Potency (Es-2) | Potency (HeLa)

CC1(C)CC[C@]2(C(=O)O)CC[C@]3(C)C(=CCC4[C@@]5(C)C[C@@H](O)[C@H](O)C(C)(C)C5CC[C@]43C)[C@@H]2[C@@H]1O (stereo partly specified)
inactive: max response (CRL-7250) -1.48% | outcome (HEK293) | max response (HaCat) -22.1% | max response (KB-3-1) 0.492% | max response (NIH3T3) -12.3% | Potency (HEK293T) | Potency (C33A) | Potency (CAOV3) | Potency (CASKI) | Potency (Es-2) | Potency (HeLa)

NC(=O)[C@H]1CCCCc2c1[nH]c1ccc(Cl)cc21
inactive: outcome (CRL-7250) | outcome (HEK293) | max response (HaCat) -14.2% | max response (KB-3-1) 7.59% | max response (NIH3T3) 4.7% | Potency (HEK293T) | Potency (C33A) | Potency (CAOV3) | Potency (CASKI) | Potency (Es-2) | Potency (HeLa)

CC[C@H]1OC(=O)[C@H](C)[C@@H](O[C@H]2C[C@@](C)(OC)[C@@H](O)[C@H](C)O2)[C@H](C)[C@@H](O[C@@H]2O[C@H](C)C[C@H](N(C)C)[C@H]2O)[C@@](C)(O)C[C@@H](C)[C@@H]2N[C@@H](COCCOC)OC([C@H]2C)[C@]1(C)O
inactive: max response (CRL-7250) -11.1% | outcome (HEK293) | max response (HaCat) -20.8% | outcome (KB-3-1) | max response (NIH3T3) -6.11% | Potency (HEK293T) | Potency (C33A) | Potency (CAOV3) | Potency (CASKI) | Potency (Es-2) | Potency (HeLa)

COC(=O)[C@@]1(C)CC[C@]2(C(=O)O[C@@H]3O[C@H](CO)[C@@H](O)[C@H](O)[C@H]3O)CC[C@]3(C)C(=CCC4[C@@]5(C)CC[C@H](O[C@@H]6O[C@H](C(=O)O)[C@@H](O)[C@H](O)[C@H]6O)C(C)(C)C5CC[C@]43C)[C@@H]2C1 (stereo partly specified)
inactive: max response (CRL-7250) -18.2% | outcome (HEK293) | max response (HaCat) -2.02% | max response (KB-3-1) -0.321% | max response (NIH3T3) 2.66% | outcome (HEK293T) inactive [at 9.27 µM] | activity change, negative = cytotoxicity (C33A) -14.8% [at 11.6 µM] | activity change, negative = cytotoxicity (CAOV3) -1.21% [at 11.6 µM] | activity change, negative = cytotoxicity (CASKI) -4.58% [at 11.6 µM] | activity change, negative = cytotoxicity (Es-2) -0.312% [at 11.6 µM] | activity change, negative = cytotoxicity (HeLa) -10.5% [at 11.6 µM]

CC1CCC2(C)C(CC(O)C(O)C23CO3)C1(C)CCC1=CC(O)OC1=O (stereo unspecified)
inactive: max response (CRL-7250) 3.32% | outcome (HEK293) | max response (HaCat) 0.263% | max response (KB-3-1) -2.97% | max response (NIH3T3) -4.84% | Potency (HEK293T) | Potency (C33A) | Potency (CAOV3) | Potency (CASKI) | Potency (Es-2) | Potency (HeLa)

COc1cc(C2OCC3C(c4ccc(OC5OC(CO)C(O)C(O)C5O)c(OC)c4)OCC23)ccc1O (stereo unspecified)
inactive: max response (CRL-7250) -7.16% | outcome (HEK293) | max response (HaCat) -4.17% | max response (KB-3-1) -0.0986% | max response (NIH3T3) -0.3% | Potency (HEK293T) | Potency (C33A) | Potency (CAOV3) | Potency (CASKI) | Potency (Es-2) | Potency (HeLa)

O=C(/C=C/c1ccc(O)c(O)c1)OCc1ccccc1O[C@@H]1O[C@H](CO)[C@@H](O)[C@H](O)[C@H]1O
inactive: max response (CRL-7250) -1.33% | outcome (HEK293) | max response (HaCat) 1.88% | max response (KB-3-1) 0.279% | max response (NIH3T3) -4.16% | Potency (HEK293T) | Potency (C33A) | Potency (CAOV3) | Potency (CASKI) | Potency (Es-2) | Potency (HeLa)

C/C(=C\CO)CC/C=C(\C)C(=O)O[C@H]1[C@H](OC2OC=C(C(=O)O)C3CCC(C)(O)C23)O[C@H](CO)[C@@H](O)[C@@H]1O (stereo partly specified)
inactive: max response (CRL-7250) -10.5% | outcome (HEK293) | max response (HaCat) 1.01% | outcome (KB-3-1) | max response (NIH3T3) 0.631% | Potency (HEK293T) | Potency (C33A) | Potency (CAOV3) | Potency (CASKI) | Potency (Es-2) | Potency (HeLa)

— PubChem BioAssay (NCATS)
